Results on 86 compounds are retold here after PubChem BioAssay AID602399 (Sanford-Burnham Center for Chemical Genomics, 2012).

Each structure is given as a SMILES string. Among all 360,000 compounds or so, about 2,800 (0.78%) were called active. The sample as a whole holds a higher share of actives than the screen did. A number with no mark means an inactive call. Rule as the data show it: active = inhibition above about 26%; inactive = the rest.

This assay has as its system Nicotinate-nucleotide adenylyltransferase NadD (Staphylococcus aureus N315). The experiment in a line: S. aureus NadD enzyme activity blockers – biochemical, colorimetric, uHTS, primary screen (AID 602399). The settings on record: purified NadD enzyme, colorimetric absorbance read-out; at 20 µM; active compounds read high.
With `COCCNC(=O)/C(C#N)=C/c1cccc(OCc2ccccc2)c1`, the inhibition (commonly the drop in the measured response relative to a control, in per cent) is -8.65%.

For the compound `CSc1nnc2c(n1)OC(c1ccsc1)N(C(C)=O)c1ccccc1-2` (stereo unspecified), the inhibition was -0.91%.

For `COC(C[C@@H]1O[C@@H]1C(=O)[C@@H](C)OCc1ccccc1)OC`, the inhibition is -1.07%.

As to `COc1cccc(CN(C)C(=O)CC[C@H]2O[C@@H](n3cnc4c(NC(=O)c5ccccc5)ncnc43)[C@H](O)[C@@H]2O)c1`, the inhibition was -1.41%.

With `O=C(CSc1nc2ccccc2c(=O)[nH]1)Nc1nc(-c2ccc(Br)cc2)cs1`, the inhibition was 42.3% (active).

Consider `COC(=O)c1cccc(N(CC(=O)NCC2CCCO2)C(=O)CCC(=O)Nc2cc(C)on2)c1` (stereo unspecified), for which the inhibition was -10.6%.

Turning to `Cn1c(=O)[nH]c(=O)c2c1nc(CN1CCN(c3ccccc3F)CC1)n2CCc1ccccc1`, the inhibition was 0.696%.

In the case of `COc1ccc(/C(=N\O)c2nccc3cc(OC)c(OC)cc23)cc1OC`, the inhibition is -0.658%.

As to `O=C(COC(=O)c1ccccc1)Nc1ccccc1Sc1ccccc1`, the inhibition was -7.21%.

With `CCCCC[C@H](C)N1C[C@@H](COCc2ccccc2)Oc2cc(N3CCC[C@@H]3CO)ccc2S1(=O)=O`, the inhibition was 1.75%.

As to `Cc1nn2c(c1-c1ccccc1)N=C(c1ccco1)CC2c1ccccc1` (stereo unspecified), the inhibition was 35.5% (active).

With `Cc1nccc(-c2ccc(-n3c(C)ccc3C)cc2)n1`, the inhibition was 3.88%.

Consider `Cn1cccc1Cc1nnc(SCC(=O)NCc2ccc3c(c2)OCO3)n1CCc1ccccc1`, for which the inhibition is 7.11%.

`C=CC1=C(C(=O)O)N2C(=O)[C@@H](NC(=O)/C(=N\OCC(=O)O)c3csc(N)n3)[C@H]2SC1`: the inhibition is 15.8%.

In the case of `COCCNC(=O)Cn1cc2c(n1)CCCCC2`, the inhibition was 4.24%.

In the case of `O=C(NCC(=O)N1CCN(c2ccccc2O)CC1)c1ccc2ccccc2c1`, the inhibition was 31.5% (active).

With `Cc1cc(C)nc(Nc2n[nH]c(-c3ccccc3N)n2)n1`, the inhibition was -2.89%.

Regarding `C=CCOc1cccc(C2C(C(=O)c3ccc(C)o3)=C(O)C(=O)N2c2nnc(C)s2)c1` (stereo unspecified), the inhibition is 12.2%.

Regarding `CN1CCN(C(=O)/C(=C\c2ccc3c(c2)OCO3)NC(=O)c2cccs2)CC1`, the inhibition was -6.87%.

Turning to `Cc1ccc(-c2cc(C(=O)N/N=C/C=C/c3ccco3)c3ccccc3n2)cc1C`, the inhibition was 53% (active).

On to `CCCc1nc(SCC(=O)Nc2ccccc2OC)c2c(=O)n(C)c(=O)n(C)c2n1`, for which the inhibition was -1.01%.

For the compound `Nc1ccc2nc3c(=O)[nH]c(=S)[nH]c3nc2c1`, the inhibition is 70.1% (active).

For `COc1cc(C2CC(=O)N3CN(Cc4ccccc4)CSC3=C2C#N)ccc1OCc1ccccc1` (stereo unspecified), the inhibition is 31.4% (active).

Take `COC(=O)[C@@]1(Cc2ccc(F)cc2)[C@H]2c3cc(C(=O)N4CCCC4)n(Cc4ccc(OC(F)(F)F)cc4)c3C[C@H]2CN1C(=O)c1ccccc1`: the inhibition was 13.9%.

With `Cc1cc(C(=O)NNS(=O)(=O)c2ccccc2C(F)(F)F)nn1C(C)(C)C`, the inhibition was -0.0808%.

For the compound `COc1ccccc1/C=C/C=N/n1c(-c2ccc(Cl)cc2Cl)n[nH]c1=S`, the inhibition is 28% (active).

In the case of `COc1ccc(C)cc1NC(=O)c1ccc(-c2ccc(C(C)=O)cc2)o1`, the inhibition is -8.65%.

In the case of `O=C(CNS(=O)(=O)c1ccc(Br)s1)N1CCN(C(=O)c2ccco2)CC1`, the inhibition is -0.302%.

For `CN(C)c1ccc(/C=N/NC(=O)c2ccc(Cn3cc(Br)cn3)o2)cc1`, the inhibition was 4.66%.

Turning to `CCOCCCNC(=O)Cc1cc(=O)[nH]c(=O)[nH]1`, the inhibition was 4.88%.

Take `CC(=O)NCCn1c(SCC(=O)Nc2ccc(C)cc2)nc2ccccc2c1=O`: the inhibition is -6.19%.

`NC(c1csc(NC(=O)Nc2ccccc2Oc2ccccc2)n1)c1ccccc1Cl` (stereo unspecified): the inhibition was 40.7% (active).

`COc1cc(NS(=O)(=O)c2ccc(NC(=S)NC(=O)c3ccc(Br)cc3)cc2)ncn1`: the inhibition is 16.5%.

Turning to `N#CC1=C(SCc2ccc(C#N)cc2)N=C(N)C(c2nc(-c3ccccc3)cs2)C12CCCCC2` (stereo unspecified), the inhibition is 39.1% (active).

`CCCCCCc1cc2cc(-c3nnc(-c4ccccc4)o3)c(=O)oc2cc1O`: the inhibition is 87.5% (active).

`COc1ccc(NS(=O)(=O)c2ccc(NC(=O)C(C)(C(F)(F)F)C(F)(F)F)cc2)nn1`: the inhibition was 8.48%.

Consider `CCN(CC)c1ccc(NC(=O)CN2C(=O)NC3(CCc4ccccc43)C2=O)cc1` (stereo unspecified), for which the inhibition was -4.85%.

On to `O=C(OCc1cn(-c2ccc(Cl)c(Cl)c2)nn1)c1ccccc1Cl`, for which the inhibition is 0.666%.

Take `Cn1c2ccccc2c(=O)c2c(=O)n(Cc3ccco3)c(COc3ccccc3)nc21`: the inhibition is 42.5% (active).

Take `COc1ccc(Br)cc1/C=N/Nc1ccc(S(=O)(=O)Nc2ccccc2C(=O)O)cc1[N+](=O)[O-]`: the inhibition was 37.4% (active).

On to `Fc1ccc2c(c1)C(c1cccnc1)=NNC(c1cccs1)=N2`, for which the inhibition is -1.68%.

With `COc1ccc(Cl)cc1C(=O)NNC(=S)NC1CCCC1`, the inhibition is 2.3%.

In the case of `O=c1[nH]c(CSc2ncc(-c3ccc(F)cc3)n2Cc2ccco2)nc2ccccc12`, the inhibition is 1.31%.

Take `Cc1nc(N2CCOCC2)c2c(C)c(C(=O)Nc3ccc(C(F)(F)F)cc3)sc2n1`: the inhibition was -4.82%.

`Cc1c2cnn(-c3ccccc3)c(=O)c2c(C)n1CCCC(=O)N1CCN(C)CC1`: the inhibition is 4.17%.

For `O=C(CSc1nc(Nc2ccccc2)nc(N2CCOCC2)n1)Nc1cc(Cl)ccc1O`, the inhibition is 37.7% (active).

For `CCn1c(=O)cc(SCC(=O)NCc2ccc3c(c2)OCO3)c2ccccc21`, the inhibition is 1.73%.

Take `O=C(N1CCOCC1)N(Cc1ccccc1)c1ccccn1`: the inhibition was -0.327%.

Take `OC(c1ccc(F)cc1)c1ncc(-c2cccc(C(F)(F)F)c2)[nH]1` (stereo unspecified): the inhibition was 0.456%.

As to `CC1(C)OC(=O)C2=C(C[C@@H](C3CC3)O[C@H]2c2ccc(Cl)cc2)O1`, the inhibition was -7.37%.

`CSc1nsc(SC)c1NC(=O)OC1CCCCC1`: the inhibition is -1.66%.

As to `CC1CC(C)CN(C(=O)CCNC(=O)Cn2cnc3ccccc3c2=O)C1` (stereo unspecified), the inhibition is -4.11%.

In the case of `Cc1cc(C)c(-c2csc(NC(=O)CCCc3nc4ccccc4c(=O)[nH]3)n2)c(C)c1`, the inhibition is 21.6%.

Take `COc1ccccc1-n1c(SCC(=O)O)nc2sc3c(c2c1=O)CCC3`: the inhibition was -6.38%.

With `CC(=O)Nc1ccc(NC(=O)C(C)n2c3ccccc3c3nc(=O)cc(C)n32)cc1` (stereo unspecified), the inhibition was 1.71%.

Regarding `COc1ccc(OC)c(C(=O)c2coc3ccc(OC)cc23)c1`, the inhibition was -4.74%.

Take `O=C(Nc1nnc(-c2ccccc2)o1)c1cc(-c2cccs2)nc2ccccc12`: the inhibition is 40.6% (active).

On to `O=C(O)C1=NN(c2c(F)c(F)cc(F)c2F)C(=O)CC1`, for which the inhibition was -2.16%.

Regarding `COc1ccc([N+](=O)[O-])cc1NC(=O)c1ccc(N(Cc2ccccc2C)S(C)(=O)=O)cc1`, the inhibition is 11%.

`C[C@H](CO)N1C[C@H](C)[C@H](CN(C)C(=O)Nc2ccc(C(F)(F)F)cc2)Oc2c(NC(=O)c3ccncc3)cccc2C1=O`: the inhibition was 34% (active).

Turning to `CCCCN(C=O)c1c(CC)nc2c(OCc3ccccc3C(=O)OC)cccn12`, the inhibition is 3.2%.

For the compound `O=C(/C=C/c1ccco1)NC(=S)N1CCCCC1`, the inhibition is 0.202%.

As to `CN(C)C(=O)Cn1c(=O)n(S(=O)(=O)c2ccccc2)c2ccccc21`, the inhibition is -0.572%.

Turning to `O=C(CNC(=O)c1cccs1)N/N=C/c1cccc(Br)c1`, the inhibition is -5.24%.

Consider `Cc1cc(N=Nc2ccc3ccccc3c2)ccc1O`, for which the inhibition is -20.6%.

With `CC(C)C[C@@H](CO)N1CCN(Cc2ccc(O)cc2)CCC1=O`, the inhibition was 4.79%.

Turning to `CN(C)c1nc(=Nc2cccc(Cl)c2)ss1`, the inhibition is 3.08%.

As for `Cc1ccc(Cn2nnc3c(=O)[nH]c(C4CCN(S(=O)(=O)/C=C/c5ccccc5)CC4)nc32)cc1`, the inhibition is 31.1% (active).

As to `Cc1ccc(C2CC(c3cccc(Br)c3)n3nc(N)nc3N2)cc1` (stereo unspecified), the inhibition is 7.54%.

`Clc1cccc(N=C2NN=C(c3ccc4c(c3)OCCO4)CS2)c1`: the inhibition was 31% (active).

`CC(C)c1c(C(=O)N/N=C/c2ccccc2C(=O)O)nnn1-c1nonc1N`: the inhibition is -2.34%.

Regarding `COC(=O)c1ccc(C2NC(=O)NC(C)=C2C(=O)N(C)C)cc1` (stereo unspecified), the inhibition was -2.37%.

Consider `O=C(CSc1ncn[nH]1)Nc1nc(-c2cccc([N+](=O)[O-])c2)cs1`, for which the inhibition was -5.15%.

As to `CCn1c(=N)c(S(=O)(=O)c2ccc(F)cc2)cc2c(=O)n3ccccc3nc21`, the inhibition is 7.46%.

On to `CCn1c(SCC(=O)Nc2ccc(C)cc2)nc2nc3c(cc2c1=O)CCCC3`, for which the inhibition is 8.14%.

For `COC(=O)CCCC1=CC2=C(c3ccccc3)C(=O)C(C)(OC(=O)C3CCCC3)C(=O)C2=CN1c1ccc(OC)cc1` (stereo unspecified), the inhibition is 6.8%.

On to `CCCCC(=O)Nc1c2c(nn1-c1ccc([N+](=O)[O-])cc1)CS(=O)(=O)C2`, for which the inhibition is -6.61%.

Regarding `CC(=O)NC(Cc1c[nH]c2ccccc12)C(=O)NCCc1ccccc1` (stereo unspecified), the inhibition is -5.17%.

With `N#Cc1c(NC(=O)CCCl)sc2c1CCCCC2`, the inhibition is -2.84%.

Turning to `Cc1noc(C)c1S(=O)(=O)Nc1ccc(C(=O)N2CCN(c3ccc(F)cc3)CC2)cc1`, the inhibition was 10.7%.

For the compound `COc1cc(C(F)(F)F)c(C(=O)N(C)c2ccc(Cl)cc2)cn1`, the inhibition was -3.26%.

On to `Cc1cc(C)c(S(=O)(=O)NN=C2c3ccccc3[C@H]3Cc4csc[n+]4[C@@H]23)c(C)c1`, for which the inhibition was 44% (active).

For `Cc1cc(N2C(=O)C(O)=C(C(=O)c3ccc(C)o3)C2c2ccc(OCc3ccccc3)cc2)no1` (stereo unspecified), the inhibition was 58.6% (active).

Regarding `CC1(C(=O)NCc2ccc3c(c2)OCO3)CCN1C(=O)Cc1cccc2ccccc12` (stereo unspecified), the inhibition was -4.65%.

For `Cc1ccc(C(=O)NNc2ncnc3ccccc23)cc1`, the inhibition is -2.31%.

Turning to `Cc1ccc(C(=O)COC(=O)c2cccc(N3C(=O)c4c(C)nc5ccccc5c4C3=O)c2)cc1C`, the inhibition was 29.7% (active).
